# Source: PubChem BioAssay AID504333 (National Center for Advancing Translational Sciences (NCATS), 2011)
# About 16,000 (4.4%) of roughly 360,000 compounds were called active. About 9% were inconclusive and are not listed. The entries come from a sample that favours actives as a whole. A number with no mark means an inactive call. Calls come from the whole dose curve; as a rule, active = well fitted inhibition curve with a large enough effect; inconclusive = small, poorly fitted or top-dose-only effect; inactive = no such curve, though single readings can be large or run the other way.
# Target: Bromodomain adjacent to zinc finger domain protein 2B (Homo sapiens) (UniProt Q9UIF8)
# Sequence (Q9UIF8 whole entry, looked up, the tested form may be a part): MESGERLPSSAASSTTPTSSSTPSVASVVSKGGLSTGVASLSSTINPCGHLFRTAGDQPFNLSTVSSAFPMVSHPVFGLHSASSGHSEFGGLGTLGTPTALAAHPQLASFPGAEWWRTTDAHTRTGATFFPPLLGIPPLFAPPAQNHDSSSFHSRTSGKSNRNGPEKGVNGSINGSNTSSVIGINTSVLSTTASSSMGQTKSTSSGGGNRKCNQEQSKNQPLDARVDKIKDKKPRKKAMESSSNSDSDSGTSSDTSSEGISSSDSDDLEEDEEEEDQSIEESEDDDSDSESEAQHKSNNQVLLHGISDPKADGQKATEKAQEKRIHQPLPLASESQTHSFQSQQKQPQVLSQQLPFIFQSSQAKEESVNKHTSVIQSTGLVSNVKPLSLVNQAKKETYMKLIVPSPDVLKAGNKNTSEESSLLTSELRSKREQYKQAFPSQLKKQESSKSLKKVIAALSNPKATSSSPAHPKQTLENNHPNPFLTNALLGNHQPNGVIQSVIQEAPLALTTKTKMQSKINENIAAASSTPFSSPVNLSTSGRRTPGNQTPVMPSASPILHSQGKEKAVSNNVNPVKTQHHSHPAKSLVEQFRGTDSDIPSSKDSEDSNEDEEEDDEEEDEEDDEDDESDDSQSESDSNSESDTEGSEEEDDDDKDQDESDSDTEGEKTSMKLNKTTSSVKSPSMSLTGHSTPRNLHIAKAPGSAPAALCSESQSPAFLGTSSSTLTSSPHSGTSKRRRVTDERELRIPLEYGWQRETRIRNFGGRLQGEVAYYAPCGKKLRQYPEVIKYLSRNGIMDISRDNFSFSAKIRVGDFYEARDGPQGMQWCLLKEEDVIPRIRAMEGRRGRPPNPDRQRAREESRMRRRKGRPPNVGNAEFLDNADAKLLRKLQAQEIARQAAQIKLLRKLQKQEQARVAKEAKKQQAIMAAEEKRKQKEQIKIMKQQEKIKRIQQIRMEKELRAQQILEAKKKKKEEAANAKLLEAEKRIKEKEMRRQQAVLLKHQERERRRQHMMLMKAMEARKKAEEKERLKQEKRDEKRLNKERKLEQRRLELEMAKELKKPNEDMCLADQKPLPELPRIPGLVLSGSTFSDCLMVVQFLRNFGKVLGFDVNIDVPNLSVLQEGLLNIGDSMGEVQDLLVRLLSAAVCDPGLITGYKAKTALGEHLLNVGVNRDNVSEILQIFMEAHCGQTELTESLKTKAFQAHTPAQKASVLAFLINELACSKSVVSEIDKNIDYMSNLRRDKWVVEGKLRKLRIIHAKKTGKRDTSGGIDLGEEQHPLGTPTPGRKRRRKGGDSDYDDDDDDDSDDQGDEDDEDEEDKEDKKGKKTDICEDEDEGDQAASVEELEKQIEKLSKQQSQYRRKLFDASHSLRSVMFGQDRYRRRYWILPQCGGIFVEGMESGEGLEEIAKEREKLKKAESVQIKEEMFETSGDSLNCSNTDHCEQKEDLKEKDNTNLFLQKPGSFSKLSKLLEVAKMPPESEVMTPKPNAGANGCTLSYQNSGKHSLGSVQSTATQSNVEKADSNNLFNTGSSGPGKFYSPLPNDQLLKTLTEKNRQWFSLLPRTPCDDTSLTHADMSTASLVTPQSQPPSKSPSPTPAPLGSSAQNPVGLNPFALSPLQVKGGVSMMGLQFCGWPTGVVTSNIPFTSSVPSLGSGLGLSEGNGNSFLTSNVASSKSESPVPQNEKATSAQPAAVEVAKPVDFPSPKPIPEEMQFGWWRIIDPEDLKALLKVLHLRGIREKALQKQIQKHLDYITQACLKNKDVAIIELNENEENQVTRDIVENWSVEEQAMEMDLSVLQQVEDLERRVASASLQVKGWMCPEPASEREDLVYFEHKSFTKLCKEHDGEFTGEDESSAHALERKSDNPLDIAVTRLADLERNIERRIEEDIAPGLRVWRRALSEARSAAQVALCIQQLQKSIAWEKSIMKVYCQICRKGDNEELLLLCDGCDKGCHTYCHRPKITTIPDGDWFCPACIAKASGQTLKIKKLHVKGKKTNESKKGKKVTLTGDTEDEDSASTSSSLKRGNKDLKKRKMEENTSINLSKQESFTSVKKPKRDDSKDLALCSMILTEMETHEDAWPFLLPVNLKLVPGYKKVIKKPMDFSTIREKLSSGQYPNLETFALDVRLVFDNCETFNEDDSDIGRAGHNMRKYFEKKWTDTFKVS
# Test: qHTS Assay for Inhibitors of BAZ2B; note: nearly all actives have a fitted effect of over 60% in size
# Conditions: AlphaScreen BAZ2B-H3K14Ac peptide displacement; series mostly up to 114 µM; activity change, negative = inhibition: at the top concentration
# Description: BAZ2B (bromodomain adjacent to zinc finger domain, 2B) belongs to a family of ubiquitously expressed bromodomain containing proteins, which biological function has not yet been elucidated. […] The interaction of BAZ2B with ISWI mediated by the BAZ1 motif has recently been described. […] The protocol is based on the AlphaScreen (PerkinElmer) displacement assay developed by NCGC [5], but uses the peptide ligand Biot-H3K14Ac, a high affinity binding partner for BAZ2B, in an AlphaScreen format. Although AlphaScreen has significant advantages with its utility in a variety of epigenetic target assays, the primary screening data provided in this deposition should be used with caution due to the prevalence of screening artifacts. The top compound concentration tested was 110uM in this assay, which increases number of actives and potential artifacts. An AlphaScreen counterscreen is highly recommended to be run against any putative actives to eliminate non-specific artifacts. Alternatively, one can use other AlphaScreen assays in PubChem to filter out promiscuous hits. Eberharter, A. et al. ACF1 improves the effectiveness of nucleosome mobilization by ISWI through PHD-histone contacts. The EMBO journal 23, 4029-4039. 2004. PMID: 15457208 [2] Jones, M.H. et al. A novel family of bromodomain genes. Genomics 63, 40-45. 2000. PMID: 10662543 [3] Yasgar, et al. Compound Management for Quantitative High-Throughput Screening. JALA. 2008 Apr;13(2):79-89. PMID: 18496600 [4] Inglese, et al. Quantitative high-throughput screening: a titration-based approach that efficiently identifies biological activities in large chemical libraries. Proc Natl Acad Sci. 1;103(31):11473-8. 2006. PMID: 16864780 [5] Quinn et al. A chemiluminescence-based method for identification of histone lysine methyltransferase inhibitors. Mol Biosyst 6(5): 782-8. 2010. PMID: 20567762 [6] Baell,Holloway. New substructure filters for removal of pan assay interference compounds (PAINS) from screening libraries and for their exclusion in bioassays. J Med Chem. 53(7):2719-40. 2010. PMID: 20131845 NIH Molecular Libraries Probe Production Network [MLPCN] NIH Chemical Genomics Center [NCGC] Structural Genomics Consortium (SGC) NIH Grant: 5U54 MH084681-02
# To each well of a 1,536w plate, 2ul of BAZ2B protein (final 50nM) and 1ul biotinylated histone peptide acetylated at Lys14 [b-H3(5-23)K14Ac] (final 50nM) were added in 1x PBS buffer, pH 7.4, containing 0.01% Tween-20, using a nanoliter dispenser. Formation of a protein-peptide complex proceeded at room temperature for 30 min. A Kalypsys pin-tool was employed to transfer 23 nL of library compound solution in DMSO to each well. Following a 30 min incubation of the protein-peptide complex with compounds at room temperature, a mixture of 40 ug/mL each streptavidin-coated donor and nickel chelate acceptor AlphaScreen beads (final 10 ug/mL) were added in a 1ul dispense for a final volume of 4ul. A brief centrifugation followed (1000rpm, 1 min) and were then incubated protected from the light for 20 min at room temperature. Plates were read on an EnVision multilabel plate reader using the 1,536 plate HTS AlphaScreen aperture (excitation time 80 ms, measurement time 240 ms).
# % is set by controls: 0 for no effect and ±100 for the full control effect; potency is the fitted concentration of half-maximal effect.
Compound,Potency,"activity change, negative = inhibition"
Cc1ccccc1CNC(=O)c1ccc(NC(=O)N2CCCCc3ccccc32)cc1,–,-1.37%
CCc1ccc(CNC(=O)c2cc3c(=O)n(CC)c4ccccc4c3s2)cc1,–,-8.35%
Cc1cccc(OCCCC(=O)Nc2sc3c(c2C(N)=O)CCC(C)C3)c1 (stereo unspecified),–,-8.35%
CC(C)c1cc(CN2CCOCC2)cc(C(C)C)c1O,–,-16.3%
Cc1ccc(Cn2c(C)c3cnn(CC(=O)NCc4ccccc4)c(=O)c3c2C)cc1,–,-27.3%
CSc1ccc(CCNC(=O)c2ccc3c(c2)nc2n3CCOC2)cc1,–,4.23%
COc1cccc(C(=O)NC2(C(F)(F)F)C(=O)Nc3c2c(=O)[nH]c(=O)n3-c2ccc(C)cc2)c1 (stereo unspecified),–,1.43%
O=C(COC(=O)c1ccccc1SCC(=O)N1CCCC1)Nc1ccccc1OC(F)F,–,3.45%
COc1ccccc1CNC(=O)CCn1c(=O)c2ccccc2n(CC(=O)Nc2cccc(Cl)c2)c1=O,79.4 µM (active),–
CN1C(=O)c2ccccc2Sc2ccc(NC(=O)Cc3ccc(Cl)cc3)cc21,–,-16.3%
Cc1cc(=O)n(CC(=O)Nc2cccc([N+](=O)[O-])c2)c(-n2nc(C)cc2C)n1,–,-21.5%
CCOc1cc2[nH]c(=O)n(Cc3ccc(C(=O)NCCN(CC)CC)cc3)c(=O)c2cc1OCC,–,1.27%
C/C(=N\NC(=S)Nc1ccc(C)cc1)c1cc2ccccc2o1,56.2 µM (active),–
O=C(CSCc1ccc(Cl)cc1)N1CCN(Cc2ccc3c(c2)OCO3)CC1,–,-13.9%
Cc1c(CCC(=O)O)c(=O)oc2c(C)c(OCc3ccccc3Cl)ccc12,70.8 µM (active),–
Cc1cc(Cl)ccc1OCC(=O)N(Cc1ccc(N(C)C)cc1)C1CCS(=O)(=O)C1 (stereo unspecified),35.5 µM (active),–
Cc1cc(C)c2oc(C(=O)Nc3ccc(S(=O)(=O)N4CCCCCC4)cc3)cc(=O)c2c1,–,-12%
CC1=C(C(=O)Nc2ccccc2Cl)C(c2cccs2)n2ncnc2N1 (stereo unspecified),–,-4.03%
COc1ccc(-c2nnc(SCC(=O)Nc3ccc(C(C)C)cc3)nc2-c2ccc(OC)c(OC)c2)cc1OC,–,-2.33%
Cc1ccc(C(=O)NNc2ncnc3ccccc23)cc1,56.2 µM (active),–
COc1ccc(-c2csc(NC(=O)COC(=O)Cc3ccc(Cl)cc3Cl)n2)cc1,–,-0.543%
COc1cccc(NC(=S)NCc2ccccn2)c1,–,-30.1%
CC(C)C(=O)Nc1nc2c(s1)CC(C(C)(C)C)CC2 (stereo unspecified),–,1.19%
O=[N+]([O-])c1cc(C(F)(F)F)ccc1NCCc1ccncc1,–,-9.78%
CCOC(=O)c1ccc(NC(=O)CC2C(=O)N(c3cccc(OC)c3)C(=O)N2C2CCCCC2)cc1 (stereo unspecified),–,-9.85%
Cc1ccc(C(=O)CSc2nc(-c3ccccc3)nc3c2CCCC3)c(C)c1,–,28.9%

Compound,Potency,"activity change, negative = inhibition"
Cc1ccc(Cl)cc1N1CCN(C(=O)c2cnc3c(-c4ccc(F)cc4)c(C)nn3c2C)CC1,–,-6.09%
Cc1ccc(-c2cc(C(=O)Nc3nn[nH]n3)c3ccccc3n2)c(C)c1,–,7.22%
Cc1ccccc1-n1c(=O)c2ccccc2n(Cc2ccc(F)cc2)c1=O,–,0.401%
CCOc1ccc(C(NC(=O)c2cc(OC)c(OC)c(OC)c2)c2cc(Cl)c3cccnc3c2O)cc1 (stereo unspecified),–,4.51%
COC(=O)c1cccc(Cn2nnc3sc4c(c3c2=O)CCC(C(C)(C)C)C4)c1 (stereo unspecified),–,-0.516%
Fc1ccc(Nc2nc(SCc3ccccc3Cl)nc3ccccc23)cc1,–,-4.01%
COc1cc(/C=C/C(=O)N2CCc3ccccc3C2)cc(OC)c1OC,–,-6.42%
COc1ccc(Cc2nc3ccc(C(=O)NCc4ccccc4C)cc3o2)cc1,–,0.109%
Cc1ccc(C)c(Nc2nnc(-c3ccc(C)c(S(=O)(=O)N4CCCCC4)c3)c3ccccc23)c1,–,-2.85%
Cc1ccc(Cl)cc1NC(=O)/C(C#N)=C\c1cn(Cc2ccc(F)cc2)c2ccccc12,–,-0.433%
Cc1cc(C(=O)O)ccc1[N+](=O)[O-],–,-31.3%
O=C(CN1CCCCCC1)Nc1ccc(Br)cc1[N+](=O)[O-],15.8 µM (active),–
CC(C)c1ccc(NC(=O)c2ccc(Cn3nc(N4CCN(c5ccccc5)CC4)ccc3=O)o2)cc1,39.8 µM (active),–
COc1ccc(/C=C2\SC(=S)N(CCC(=O)Nc3cccc(C(=O)O)c3)C2=O)cc1OC,50.1 µM (active),–
Cc1nc2ccn(Cc3cccnc3)c(=O)c2cc1C(=O)N1CCN(c2ccccc2F)CC1,–,-10.5%
Cc1ccc(CNC(=O)Cn2c(=O)ccc3cc(S(=O)(=O)N4CCCC4)ccc32)cc1,–,1.64%
O=C(c1ccncc1)N1CCN(c2ccc3ccccc3n2)CC1,–,-12.4%
CC(C)c1ccc(OCC(=O)N(Cc2ccc(N(C)C)cc2)C2CCS(=O)(=O)C2)cc1 (stereo unspecified),28.2 µM (active),–
COC(=O)c1ccc(-c2c(-c3ccccc3)ncc3cc(OC)c(OC)cc23)cc1,56.2 µM (active),–
COc1ccc(S(=O)(=O)N2CCCCC2)cc1C(=O)NC1CCS(=O)(=O)C1 (stereo unspecified),–,-1.06%
Cc1ccccc1CCNC(=O)C1CCN(c2nc3ccccc3nc2C(F)(F)F)CC1,–,-0.372%
CCCCCn1c(=O)[nH]c2cc(C(=O)Nc3ccc(F)cc3)ccc2c1=O,–,-13.7%
CN(C)C(=O)c1nc2ccc(Cl)cn2c1CN1CCN(c2ncccn2)CC1,–,4.33%
CCc1ccc(S(=O)(=O)n2ccnc2)cc1,–,-13.1%
COc1ccc(Cl)cc1S(=O)(=O)N1CCN(CC(=O)C(C)(C)C)CC1,–,10.4%
